Bioassay records as filed in PubChem BioAssay.
Compounds with a hit are over-represented: about 1.2% of the library has one in this group of screens.
HUVEC tox IL1B: cytotoxicity in IL-1B stimulated HUVEC, primary screen, cytotoxicity control for IL-1B NFkB translocation project, imaging, Hoechst nuclear count, IL-1B stimulus | cell count reduction, % at 2 µM | HUVEC cell count loss | actives 0.41% (n = 94,000);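 active = cell count reduction more than 3 SD above the screen-wide mean, cut at about 70% in these data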;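 also: normalized per plate to untreated control cells as the no-loss baseline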
NFkB transloc pot: enhancers of NFkB p65 translocation in HUVEC – imaging, IL-1B stimulus, high-content imaging, primary screen. HUVEC IL-1B NFkB p65 nuclear translocation imaging. activation, % at 2 µM. actives 0.3% (n = 94,000);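 active = activation above 40%, about the mean plus 3 SD, also judged a hit on visual image review; inconclusive = activation above 40% but not a hit on visual review; inactive = activation not above 40% and no visual hit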;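 also: percent activation is computed from the nuclear over cytoplasmic p65 intensity ratio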
VCAM1 TNFa inh: inhibitors of TNFa-induced VCAM1 expression, primary screen, imaging, HUVEC, TNFa stimulus, immunofluorescence; HUVEC TNFa-induced VCAM-1 immunofluorescence, high-content imaging; inhibition, % at 2 µM; actives 0.48% (n = 95,000); AID 802, 2007;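 active = inhibition above the batch mean plus 3 SD, with images confirmed as a hit by eye, cut at about 37% in these data; inconclusive = inhibition above that limit but hit not confirmed in images; inactive = inhibition not above that limit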;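 also: 0% = TNF-stimulated DMSO wells and 100% = unstimulated control wells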
HUVEC tox TNFa: cytotoxicity in TNFa-stimulated HUVEC, primary screen, cytotoxicity control for VCAM1 expression modulator project, imaging, Hoechst nuclei count | HUVEC TNFalpha-stimulated, Hoechst cell count | cell count reduction, % at 2 µM | actives 0.17% (n = 93,000) | AID 848, 2007;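 active = cell count reduction exceeding the screen mean by over 5 SD, scaled to untreated wells per plate, cut at about 78% in these data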;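 also: cells counted after 24 h of TNF alpha exposure following the 1 h pretreatment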
Phagocytosis inh: inhibitors of macrophage phagocytosis, primary screen, imaging, J774A.1 cells, IgG beads; J774A.1 macrophage IgG-bead phagocytosis; inhibition, % at 5 µM; actives 0.07% (n = 110,000); AID 1029, 2008;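 active = inhibition above the mean of the plate negative controls plus 5 SD, cut at about 13% in these data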;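 also: phagocytic index as fraction of beads internalized from green versus red external bead signal; plate controls were DMSO negative control for no effect and cytochalasin-D positive control for full effect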
IL1B NFkB inh: inhibitors of IL-1B driven NFkB p65 nuclear import, primary screen, imaging, HUVEC, IL-1B stimulus, high-content imaging. HUVEC IL-1B NFkB p65 nuclear translocation imaging. inhibition, % at 2 µM. actives 0.43% (n = 94,000);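 active = inhibition above about 30% together with a positive call from visual inspection of the well image, limit read from the data; inconclusive = inhibition above a set limit but visual check negative; inactive = inhibition not above a set limit, visual check negative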;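 also: nuclear over cytoplasmic p65 intensity ratio measured by imaging; 0% = IL-1B stimulated DMSO wells and 100% = unstimulated DMSO wells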
Numbers without * were called inactive; u = inconclusive; x = not tested or not shown.

SMILES	HUVEC tox IL1B	NFkB transloc pot	VCAM1 TNFa inh	HUVEC tox TNFa	Phagocytosis inh	IL1B NFkB inh
COc1ccc(-c2cc(C(F)(F)F)n3nc(C(=O)N4CCC5(CC4)OCCO5)cc3n2)cc1OC	89*	-1	7	-1	-1	1
CCCCn1c(O)c(C=NC2CCCCC2N)c(=O)[nH]c1=O (stereo unspecified)	84*	-99	12	7	1	99*
Cc1ccc(CS(=O)(=O)CCC(=O)N2CCC3(CC2)OCCO3)cc1	92*	19	17	-4	-1	-19
O=C(c1cc2ccccn2n1)N1CCC2(CC1)OCCO2	-18	u	-3	4	-3	-50
O=C(NC1CN2CCC1CC2)c1cc(Cl)c([N+](=O)[O-])c2nc[nH]c12 (stereo unspecified)	x	x	x	x	1	x
CC[N+](C)(CC)CCCOC(=O)C(O)(c1ccccc1)C1CCCCC1 (stereo unspecified)	-3	6	24	4	x	-6
CN1/C(=C\C=Nc2ccccc2)C(C)(C)c2ccccc21	x	x	12	-8	-2	x
Cc1ccc2c(c1)CC1(CN2C)C(=O)NC(=O)N(CCC2=CCCCC2)C1=O (stereo unspecified)	7	66*	16	-30	0	-66
O=C(Cn1cc(C(=O)c2ccccc2)c2ccccc21)NCc1ccco1	88*	-93	14	1	3	93*
COc1ccc(OCC(=O)N2CCN(Cc3nc4cc([N+](=O)[O-])ccc4n3C)CC2)cc1	x	x	x	x	-13	x
O=C1OCCC1NC1=NCCC1 (stereo unspecified)	15	6	-10	20	0	-6
C1=C(CCNCc2ccccc2)CCCC1	2	15	15	9	-1	-15
C[C@H]1CCC[C@@H](O)CCC/C=C/c2cc(O)cc(O)c2C(=O)O1	-7	13	-80	-47	0	-13
CSc1ccc(CNC2CN3CCC2CC3)cc1 (stereo unspecified)	-1	-1	93*	86*	-2	1
Nc1ccnn1C1CCNCC1	-16	5	7	-3	0	-4
